# ROMK mod = modulators of human ROMK potassium channel; hit rate 2% among 130,000; P48048; B-score at 10 µM; Tet-inducible ROMK, thallium flux fluorescence; actives lie on both sides;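 active means signal ratio slope over the read window, or its plate-corrected B-score, at least 3 SD from the plate mean, either direction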;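 further: B-score of the F/F0 ratio slope over 7 to 12 s after thallium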
# Target sequence (P48048 whole entry, looked up): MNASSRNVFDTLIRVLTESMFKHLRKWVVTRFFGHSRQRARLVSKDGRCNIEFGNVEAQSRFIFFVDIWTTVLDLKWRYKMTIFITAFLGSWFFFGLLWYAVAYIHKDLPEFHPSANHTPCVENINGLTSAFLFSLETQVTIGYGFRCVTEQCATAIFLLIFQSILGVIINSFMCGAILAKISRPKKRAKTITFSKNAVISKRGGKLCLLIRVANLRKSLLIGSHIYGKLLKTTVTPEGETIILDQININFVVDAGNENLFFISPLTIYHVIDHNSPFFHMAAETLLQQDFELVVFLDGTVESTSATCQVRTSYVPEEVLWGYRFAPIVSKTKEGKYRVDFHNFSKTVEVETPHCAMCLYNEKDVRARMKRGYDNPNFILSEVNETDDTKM
# TbHK1 inh = T. brucei hexokinase 1 inhibition | inhibition, % at 10 µM | recombinant TbHK1, G6PDH-coupled NADH A340 | hit rate 0.11% among 220,000;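 active means inhibition of 50% or more in the single-dose primary screen; inactive means inhibition below 50%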
# INS promoter inh = TRM-6 insulin promoter activity inhibition | inhibition, % at 2 µM | hit rate 0.9% among 130,000 | TRM-6 cells (human fetal islet line), insulin promoter-eGFP reporter, imaging; reporter expression induced with tamoxifen;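 active means inhibition above the mean plus 3 SD, with well images judged a real hit on visual review, cut at about 60% in these data, passing the limit was not always enough; inconclusive means inhibition over the cutoff but images rejected on review; inactive means inhibition not above the cutoff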
# HSV augment = increases HSV replication in cells | HSV replication augmentation in cells, fold increase | maximum fold increase | hit rate 0.005% among 220,000 | AID 1956; in the data active means maximum fold increase above about 1.5; inconclusive means no clear call, values can overlap the other calls; tested in PC3 cells
# Insulin prom up = MIN6 insulin promoter up-regulation; MIN6 insulin promoter-GFP reporter, high-content imaging; active compounds read high; z-score at 5 µM; hit rate 0.3% among 190,000;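 active means z-score above 3 at 5 µM with at least 500 cells counted in the well; inconclusive means wells under 500 cells, flagged as cytotoxic or low count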
# ROMK retest = retested hit modulating human ROMK potassium channel. shares compounds with ROMK mod. ROMK thallium flux, fluorescence ratio; active compounds read low. normalized thallium flux (F/F0 slope) at 10 µM. hit rate 54% among 3,000;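 active means Flux at 10 µM at least 3 SD below or above vehicle control mean in one or both replicates; inconclusive means no clear call, values can overlap the other calls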
# * = called active by the depositor; i = inactive; ? = inconclusive; . = no result shown. The sample as a whole holds a higher share of hits than the screen did.
SMILES,ROMK mod,TbHK1 inh,INS promoter inh,HSV augment,Insulin prom up,ROMK retest
CN(CC1CCOCC1)C(=O)CC1C(=O)NCCN1Cc1ccc(-c2ccccc2)cc1 (stereo not given),-4.1*,-5,.,i,0.76,0.074
CC1CCCCN1C(=O)Cn1cc(/C=C2/C(=O)Nc3ccccc32)c2ccccc21 (stereo not given),.,-12,38,i,0.17,0.078
CC(=O)N1CCN(C2=NC(=O)/C(=C\c3cccs3)S2)CC1,-6.7*,-30,.,i,-0.07,0.083
CCN(CC)CCOC(=O)c1ccc(NC(=O)c2ccc(Cl)c(S(=O)(=O)N3CCCCCC3)c2)cc1,-0.76,5,36,.,-1,0.078
CCCCCCCCCC[n+]1cccc2c3ccccc3ccc21,.,4,-107,i,?,0.035*
COC(=O)CSc1nc2[nH]ncc2c(=O)[nH]1,1.1,3,.,i,0.51,.
CCOC(=O)/C(=N/O)C1=NC(C)(C)Cc2cc(C)c(C)cc21,-1.4,-3,56,i,-0.99,.
O=c1[nH]c(CN2CCN(S(=O)(=O)c3ccccc3C(F)(F)F)CC2)nc2sc3c(c12)CCCC3,.,14,3,i,0.27,.
CC(=O)Nc1ccc(S(=O)(=O)N2CCN(Cc3nc4sc(C)c(C)c4c(=O)[nH]3)CC2)cc1,.,-6,.,i,-0.16,0.074
C=CC#CC1(O)CC(C)[N+](C)(C)CC1C (stereo not given),0.3,5,-50,i,-0.07,0.084
Cc1ccc(C(=O)NC(=S)N2CCN(c3ccccc3F)CC2)cc1,3.4*,-1,-15,i,0.33,0.1*
COc1ccccc1CNC(=O)C1CC(c2ccccc2[N+](=O)[O-])=NO1 (stereo not given),.,-2,18,i,.,.
O=C(CN1CCC(c2nc3ccccc3s2)CC1)NCc1cccs1,.,7,-19,i,-1.5,0.06*
COc1cc(NC(=O)c2cc(-c3cccs3)on2)cc(OC)c1OC,4.1*,-3,.,.,2,0.084
CCN(CC)c1nc2cc(OC)ccc2cc1C#N,.,-1,1,.,0.25,.
Cc1ccc(CSC(Nc2ccc(F)cc2)=C(C#N)C#N)cc1,-0.86,-2,27,i,-0.55,0.075
CCOc1ccc(S(=O)(=O)n2cc(F)c(=O)[nH]c2=O)cc1,0.86,0,.,i,0.82,.
CCCCCCCCCn1c2c(c(=N)c3c1CCC3)CCC2,.,12,-177,i,?,0.043*
NNc1nc2c(Cl)ccc(Cl)c2s1,.,22,22,i,-0.35,.
C/C(Cl)=C\Cn1c(N2CCCC2)nc2c1c(=O)[nH]c(=O)n2C,.,1,24,i,0.06,0.076
N#C/C(=C\c1cccnc1)C(=O)Nc1cccc2ccccc12,-2.4*,-3,-15,i,1,0.046*
O=C(O)c1ccccc1C1=Nc2ccc(O)cc2Oc2cc(O)ccc21,.,3,44,?,-0.05,0.054*
CCc1nnc(NS(=O)(=O)c2ccc(N/C=C/C(=O)c3ccc(OC)cc3)cc2)s1,4.1*,-18,.,i,0.11,0.094
COc1ccccc1C1CCN(c2cc(O)ccc2[N+](=O)[O-])CC1,.,-15,.,i,-0.15,0.072
COC(=O)c1ccc(CN2CCN(CC=C(C)C)C(CCO)C2)cc1 (stereo not given),.,7,7,i,0.57,.
SMILES,ROMK mod,TbHK1 inh,INS promoter inh,HSV augment,Insulin prom up,ROMK retest
OCc1ncc(-c2ccccc2)s1,-0.54,-6,.,i,0.04,.
CCN(CC)c1ccc(/C=C2/C(=O)ON=C2C)cc1,-5.7*,-5,-12,i,-0.08,0.036*
CC1(N(O)C=C2C=CC(=O)C=C2)CCCCC1=O (stereo not given),-0.47,-49,.,i,-0.56,.
O=C(O)c1ccc(Cn2cnc3scc(-c4ccccc4)c3c2=O)cc1,-6*,2,-76,i,0.27,0.055*
CCN(CC)c1ccc(NC(=O)c2ccc(=O)[nH]c2)cc1S(=O)(=O)Nc1ccccc1OC,2.4,-3,-60,i,1.2,.
Cc1ccc(C)n1-c1ccc(C(=O)NN)s1,-0.43,-6,-45,i,0.69,.
CCOc1ccc(NC(=O)CCN2CCN(S(=O)(=O)c3cc(Cl)ccc3OC)CC2)cc1,-2.4*,-6,38,i,0.83,0.062*
O=C(/C=C/c1ccco1)NC(=S)Nc1ccccc1N1CCOCC1,-0.93,-33,-26,i,-0.97,.
Cc1cc(N2CCOCC2)ccc1/C=C\[N+](=O)[O-],-4.5*,-5,29,i,0.71,0.05*
COc1ccccc1CN(Cc1cc2cc(C)cc(C)c2[nH]c1=O)Cc1nnnn1CC1CCCO1 (stereo not given),-4.1*,-11,.,i,-1.8,0.066*
CSc1ccccc1NC(=O)CN1CCN(Cc2ccccc2)CC1,-3.1*,0,.,i,-0.1,0.072
COc1ccc(CN2CCCCC2C)c(C)c1C (stereo not given),.,2,36,i,1.1,.
COc1ccc2[nH]c(=O)c(CN(C(=O)NC3CCCCC3)C3CCCC3)cc2c1,-2.8*,-7,0,i,.,0.072
OCC1(Cc2cccc(C(F)(F)F)c2)CCN(Cc2cc(F)cc(F)c2)CC1,-0.19,-7,.,i,-0.19,.
CCOC(=O)c1[nH]c2ccc(OC)cc2c1C,-0.27,-2,.,.,.,.
CCn1c(SC(C)C)nnc1-c1cc(-c2ccccc2)sc1N,-2.8*,-3,-50,i,-1.7,0.073
Cc1c(NC(=O)CSc2ccccc2F)c(=O)n(-c2ccccc2)n1C,-2.2*,11,.,i,-0.03,0.081
Cc1cccc(OCC2CCCN(Cc3nc(C4CC4)no3)C2)c1 (stereo not given),-0.96,7,39,i,.,.
Cc1ccc2nc(NCCO)nc(-c3ccccc3)c2c1,.,1,-44,.,-1.2,0.075
COc1cc(NC(=O)c2c(F)cccc2F)c(Cl)cc1Cl,-0.9,5,.,i,0.04,.
O=C(CCCCN1CCCCC1)c1ccc2c(c1)Cc1ccccc1-2,-4.5*,-1,-67,i,-1.9,0.064*
NS(=O)(=O)c1ccc(CCNC(=O)c2ccc(C#CC3(O)CCCCC3)cc2)cc1,-0.43,-2,-75,i,0.65,0.082
Cn1nc(C(=O)NCCc2ccc(S(N)(=O)=O)cc2)c2ccccc2c1=O,.,-3,.,i,-0.31,.
NC(=O)c1ccc(NC(=O)COC(=O)C2(c3ccccc3F)CCCC2)cc1,-13*,2,33,i,-0.37,0.079
CC(C)C[C@H](NC(=O)c1nc[nH]c1C(=O)N1CCN(C(=O)OC(C)(C)C)CC1)C(=O)OC(C)(C)C,.,-7,.,i,0.09,.
CC1CCCN(c2nc3ccccc3nc2C(C#N)C(=O)OC2CCCCC2)C1 (stereo not given),.,11,-23,i,1,.
COc1ccc(/C=C2\SC(=S)N(CC3CCCO3)C2=O)cc1 (stereo not given),0.36,-20,.,i,0.46,.
O=C(Nc1ccc2ncccc2c1)c1cc(Cl)ccc1Cl,-0.38,-10,33,i,-0.43,.
O=C(Nc1ccc(F)cc1F)c1ccc(-n2cccn2)c([N+](=O)[O-])c1,0.021,-7,.,i,-0.28,.
Cc1ccc(-c2cn3c(n2)SCC3)cc1,0.025,-1,53,i,0.26,.

# Source: PubChem
